Assay outcomes deposited in PubChem BioAssay by Broad Institute.
Only a sample is shown.
aSyn UTR act = Activators via SNCA 5'UTR binding, MLPCN; AID 1814, 2009; 300,000 compounds, 7.1% hits; activity score, % (tested at 7.5 µM), hits read low; alpha-synuclein 5'UTR reporter, activators screen; in the data active = activity score below about -60%
The depositor's hits bear a star.

SMILES | aSyn UTR act
CCCn1c(SCc2nc3ccccc3s2)n[nH]c1=O | -165*
COc1ccc(NC(=O)Nc2cccs2)cc1Cl | -167*
C=CCC1(CC=C)CCCN1C(=O)C1CCC(=O)N(CCc2ccccc2)C1 (configuration not stated) | -181*
Cc1ccc(NC(=O)CNC(=O)c2ccccc2F)cc1Cl | -69*
Clc1ccc(-c2noc(CN3CCCC3)n2)cc1 | -86*
NNc1nc2ccc(F)cc2s1 | -254*
CCn1c(/C=C/c2ccccc2)nc2ccccc21 | -157*
CCOC(=O)N=Nc1c2ccccc2c2nc3no[nH]c3nc12 | 119
O=C1/C(=C/c2cccc3ccccc23)CCCc2ccccc21 | -106*
Cc1cc(OCc2cc(C(=O)N(C)C3CCOC3)no2)cc(C)c1Cl (configuration not stated) | -107*
CCOc1cc(CNc2ccc3c(c2)CCC3)ccc1OC | -163*
O=C(c1ccc(Cl)cc1)c1cnc(Nc2ccccc2Cl)s1 | -156*
Cc1occc1C(=O)NCCc1cccc(Cl)c1 | -82*
COc1cc(C(=O)NC(=S)N(CCc2ccccc2)CCc2ccccc2)cc(OC)c1OC | 69
N/C(=N\OC(=O)CCC1CCCC1)c1ccccc1 | -126*
Cc1ccc(OCC(=O)NCc2ccccn2)c(Br)c1 | -104*
Cn1ccs/c1=N\C(=O)Nc1cccc(C(F)(F)F)c1 | -109*
CCN(CC)Cc1c(O)ccc2cc(-c3nc4ccccc4n3C)c(=O)oc12 | -74*
Cc1ccc(NC(=O)NCCCN2CCCC2=O)cc1Cl | -66*
COc1ccc2c(c1)CCc1c(C(=O)N3CCCCCC3)noc1-2 | -64*
N/C(=N\OC(=O)c1ccccc1Cl)c1cccc([N+](=O)[O-])c1 | -67*
O=C1/C(=C/c2cccnc2)CCc2c1[nH]c1ccccc21 | -126*
COc1ccc(NC(=S)NC(=O)/C=C/c2ccco2)cc1 | -91*
COC(=O)c1cc(C)ccc1OCc1ccc([N+](=O)[O-])cc1 | -79*
Cc1ccc(-c2noc(C3CCCN(C(=O)c4ccccc4)C3)n2)o1 (configuration not stated) | -154*
SMILES | aSyn UTR act
Cc1ccc(Nc2nnc(-c3ccccc3N)o2)cc1C | -135*
Cc1ccc2nc(-c3ccc(NC(=O)CCN4C(=O)c5ccccc5C4=O)cc3)sc2c1 | -171*
S=C(c1ccc(-c2ccc(Cl)cc2Cl)o1)N1CCCCC1 | -208*
COc1ccc(OC)c(/C=N/N(C)c2ccccc2)c1 | -187*
CCCc1ccc(OCc2ccc(C(=O)O)o2)c(OC)c1 | -94*
CC(=O)c1cccc(NC(=O)c2cc(-c3ccc(C)cc3)on2)c1 | -137*
Cc1nc2ccc(C(=O)Nc3cccc([N+](=O)[O-])c3)cc2s1 | -127*
CCOC(=O)c1c(NC(=O)/C=C/c2ccc(C)o2)sc(C)c1C | -108*
Cc1cccnc1NC(=O)c1ccc(OCc2c(C)noc2C)cc1 | -81*
COc1ccccc1Nc1ncc(-c2cccs2)s1 | -177*
Oc1ccc(N=Nc2ccc3c(c2)OCCO3)c2cccnc12 | 104
Cc1ccc(Nc2cccccc2=O)cc1 | -101*
Cc1ccc(/C(=N/Nc2ncnc3ccccc23)C(=O)O)cc1 | -69*
COCc1nnc(NC(=O)c2cccc(NC(=O)C(C)C)c2)s1 | -73*
c1ccn2cc(CSc3nnc4ccccn34)nc2c1 | -90*
Nc1nn(-c2ccccc2)c(N)c1N=Nc1ccccc1F | -98*
O=C(Nc1nnc(Cc2ccccc2)s1)c1ccccc1 | -160*
Cc1cc(C(=O)CSc2nnnn2C)c(C)n1-c1cccc(F)c1 | -131*
O=C(Nc1cccc(-c2nc3ccccc3o2)c1)c1ccc(N2C(=O)C3C4C=CC(C4)C3C2=O)cc1 (configuration not stated) | 88
COc1ccc(/C(N)=N/OC(=O)c2ccc(Br)o2)cc1 | -155*
CCOc1ccc(NC(=O)c2cccc3c2C(=O)N(Cc2cccnc2)C3)cc1 | -111*
CCOC(=O)c1c(Cc2ccccc2)c[nH]c1C | -75*
Nc1ccc(Oc2ccccc2-c2ccccc2)cc1 | 104
Cc1ccc(C(=O)Oc2ccc(-c3nccc(-c4ccccn4)n3)cc2)cc1 | -144*
CC(C)(C)c1ccc(-c2nc(C#N)c(NCc3ccncc3)o2)cc1 | -107*
SMILES | aSyn UTR act
O=C(N/N=C/c1cc([N+](=O)[O-])ccc1O)c1cccc(NC(=O)c2cccc(Cl)c2)c1 | 60
CN1CCN(c2ccc(C(=O)c3ccc(F)cc3)cc2)CC1 | -133*
COc1ccccc1NC(=O)Nc1nc2ccc(S(N)(=O)=O)cc2s1 | -183*
CCc1ccc2nc(NC(=O)c3cc(C)on3)sc2c1 | -66*
O=C(NCCc1ccc(Cl)cc1)c1ccc2nccnc2c1 | -109*
COc1ccc(NC(=O)c2ccc3ccccc3c2OC)cc1 | -215*
C=CCOc1cccc(/C=C/c2nc3ccccc3c(=O)[nH]2)c1 | -182*
CNc1nn(-c2cccc(Cl)c2)nc1N | -97*
O=C(O)c1cccc(-c2nnn(Cc3ccccc3)n2)c1 | -85*
N=c1oc2ccccc2cc1-c1nc(-c2ccc(Cl)cc2)cs1 | -82*
COc1ccccc1CCNC(=O)c1nc(-c2cccs2)no1 | -93*
Cc1nc(Nc2cnc(/C=C/c3cc(C(=O)Nc4cccc(C(F)(F)F)c4)ccc3C)cn2)cc(N2CCNCC2)n1 | 81
O=C1CCCc2nc3c(cc21)C(O)Oc1c-3ccc2ccccc12 (configuration not stated) | -118*
CCCC#Cc1ccc2c(c1)COc1c3ccccc3nn1-2 | -76*
Cc1ccc(-c2nnc(SCC(C)C)n2C)cc1 | -146*
Fc1cccc(CSc2nnc3c(n2)[nH]c2ccccc23)c1 | -142*
CC(=Nc1cccc(O)c1)c1sc2ccccc2c1O | -236*
CCN(CC)S(=O)(=O)c1cccc(NC(=O)c2cc3ccccc3o2)c1 | -126*
CCC(C)c1ccc(OCc2ccc(C(=O)O)o2)cc1 (configuration not stated) | -86*
COc1ccc2nc(SCC(C)=O)c(C#N)cc2c1 | -70*
O=C(NCC1CCCO1)c1c(O)c2ccccc2[nH]c1=O (configuration not stated) | -140*
CC(C)=C1C2C=CC1C(C(=O)Nc1cccc(C)c1)C2C(=O)O (configuration not stated) | -62*
Cc1ccnc(NC(=O)c2ccc(S(=O)(=O)N3CCC(C)CC3)cc2)c1 | -118*
CC1=CC(C)(C)N(C(=O)CNC2CCCC2)c2cc(C)ccc21 | -107*
O=C(/C=C/c1ccco1)Nc1ccc(Oc2ccc(Cl)cc2)cc1 | -203*
SMILES | aSyn UTR act
COc1cc(C=O)ccc1OCC(=O)Nc1ccc2c(c1)OCO2 | -90*
O=C(Nc1ccc(F)cc1)c1ccc2c(=O)n3c(nc2c1)CCCCC3 | -104*
O=C(Nc1ccccc1OC(F)F)c1cc2c(s1)CCC2 | -161*
CCC(C)(C)NC(=S)Nc1ccc(-c2nc3ccc(C)cc3s2)cc1 | -79*
O=C(/C=C/c1ccccc1)Nc1cccnc1Oc1ccccc1F | -126*
CCCc1ccc2oc(C(=O)N3CCC[C@H]3CO)c(C)c2c1 | -200*
COc1ccc(N2CCN(S(=O)(=O)CCNC(=O)Cc3ccc([N+](=O)[O-])cc3)CC2)cc1 | 65
Oc1ccc(N=Nc2ccc3c(c2)OCCO3)c(O)c1 | 62
COCCC(=O)N1CCC(C(=O)Nc2ccc(Oc3ccccc3)nc2)CC1 | -77*
COc1cccc(/C=C/C(=O)c2ccc3c(c2)OCCO3)c1OC | -307*
Cc1cccnc1Nc1nc(-c2ccccc2)cs1 | -128*
